# Assay results as given in the supplement of paper PMC9117331.
# Columns and labels:
# Details in all cases: 0.5 µM; time after treatment 48 h; PC9 signalome
# PC9 [1] = assay: AKT reporter activity score (signed KS statistic vs DMSO) (signed KS statistic (-1 to 1)); higher = stronger activation of the pathway reporter relative to DMSO
# PC9 [2] = assay: RAR reporter activity score (signed KS statistic vs DMSO) (signed KS statistic (-1 to 1)); higher = stronger activation of the pathway reporter relative to DMSO
# PC9 [3] = assay: PKC reporter activity score (signed KS statistic vs DMSO) (signed KS statistic (-1 to 1)); higher = stronger activation of the pathway reporter relative to DMSO
# PC9 [4] = assay: PKA reporter activity score (signed KS statistic vs DMSO) (signed KS statistic (-1 to 1)); higher = stronger activation of the pathway reporter relative to DMSO
# PC9 [5] = assay: p38 reporter activity score (signed KS statistic vs DMSO) (signed KS statistic (-1 to 1)); higher = stronger activation of the pathway reporter relative to DMSO
# PC9 [6] = assay: HIF reporter activity score (signed KS statistic vs DMSO) (signed KS statistic (-1 to 1)); higher = stronger activation of the pathway reporter relative to DMSO
# PC9 [7] = assay: ERK reporter activity score (signed KS statistic vs DMSO) (signed KS statistic (-1 to 1)); higher = stronger activation of the pathway reporter relative to DMSO
# PC9 [8] = assay: JNK reporter activity score (signed KS statistic vs DMSO) (signed KS statistic (-1 to 1)); higher = stronger activation of the pathway reporter relative to DMSO
# PC9 [9] = assay: WNT reporter activity score (signed KS statistic vs DMSO) (signed KS statistic (-1 to 1)); higher = stronger activation of the pathway reporter relative to DMSO
# PC9 [10] = assay: NFkB reporter activity score (signed KS statistic vs DMSO) (signed KS statistic (-1 to 1)); higher = stronger activation of the pathway reporter relative to DMSO
# PC9 [11] = assay: YAP/TAZ reporter activity score (signed KS statistic vs DMSO) (signed KS statistic (-1 to 1)); higher = stronger activation of the pathway reporter relative to DMSO
compound,measurement,setting,value
CC[C@@H]1/C=C/C=C/C[C@H](C)[C@H](O)[C@](C)(O)C(=O)[C@H](C)[C@@H](O)[C@H](C)C(=O)[C@H](C)[C@@H](O)[C@H](C)/C=C/C(=O)O[C@H]2[C@@H](C)[C@@H](CC1)O[C@@]1(CC[C@@H](C)[C@@H](C[C@H](C)O)O1)[C@@H]2C [Oligomycin A],AKT reporter activity score,PC9 [1],-0.252
same,RAR reporter activity score,PC9 [2],0.0549
same,PKC reporter activity score,PC9 [3],0.0686
same,PKA reporter activity score,PC9 [4],-0.0505
same,p38 reporter activity score,PC9 [5],-0.305
same,HIF reporter activity score,PC9 [6],0.335
same,ERK reporter activity score,PC9 [7],0.114
same,JNK reporter activity score,PC9 [8],0.0667
same,WNT reporter activity score,PC9 [9],0.138
same,NFkB reporter activity score,PC9 [10],0.0911
same,YAP/TAZ reporter activity score,PC9 [11],0.161
